About 25 (0.2%) of roughly 10,000 compounds were called active. The sample holds actives, similar compounds and a random draw of the others, so the mix is not that of the screen.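 How the source made its calls: active means compound among top-ranked inhibitors of TNF-induced VCAM-1 adhesion protein staining, with the hit upheld by image or statistical review; inactive means the rest, including hits rejected on review.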
Assay: inhibitors of TNFa-induced VCAM-1 surface display, cell-based, plate reader, pooled HUVEC, TNFa stimulus (AID 454)
Settings: HUVEC TNFa-induced VCAM-1 surface immunofluorescence; active compounds read high,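 compound tested at 5 µM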
For `COc1ccc(CCn2c(O)c(C=NCc3cccnc3)c(=O)[nH]c2=O)cc1OC`, the inhibition was “inactive”. With `Cc1cccc(C2=NCC(=O)N(CC(=O)NCc3ccco3)c3sc4c(c32)CCCC4)c1` the inhibition was 78.7% (active). In the case of `O=C(CN1C(=O)CN=C(c2ccccc2)c2ccccc21)NCc1ccco1`, the inhibition was “inactive”. In the case of `O=C(Cn1cc(C(=O)c2ccccc2)c2ccccc21)NCc1ccco1`, the inhibition was “inactive”. For `CCOc1ccc(C2SCC(=O)Nc3c2c(=O)[nH]n3C2CCCCCC2)cc1` (stereo not given), the inhibition was “inactive”.
